Hits are enriched below; roughly 3.4% of the tested compounds scored in any of these assays.
PLC-beta3 inh – human PLC-beta3 inhibitors, primary screen, biochemical, fluorescence. 1-phosphatidylinositol 4,5-bisphosphate phosphodiesterase beta-3 (Homo sapiens), Q01970. inhibition, % at 12.2 µM. Purified PLC-beta3, fluorogenic substrate. 370,000 compounds, 0.18% hits; in the data active = inhibition above about 11%
PLCg1 inh – PLC-gamma1 enzyme inhibitors, primary screen, biochemical, fluorescence, purified enzyme; 1-phosphatidylinositol 4,5-bisphosphate phosphodiesterase gamma-1 (Homo sapiens), P19174; fluorogenic substrate; inhibition, % at 12.2 µM; 370,000 compounds, 0.84% hits; in the data active = inhibition above about 9.5%
ADAM10 inh – human ADAM10 inhibitors, primary screen, biochemical, QFRET, HTS; Disintegrin and metalloproteinase domain-containing protein 10 (Homo sapiens), O14672; recombinant ADAM10, EDANS/DABCYL FRET peptide cleavage, 3 h; inhibition, % at 7 µM; 370,000 compounds, 0.62% hits; AID 720582, 2013;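 active = inhibition above a per-campaign cutoff equal to the mean of compounds falling between control-based bounds plus 3 SD, cut at about 20% in these data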
KLK7 zymogen act – proKLK7 zymogen activators, primary screen, biochemical, fluorescence intensity | Kallikrein-7 (Homo sapiens), P49862 | purified proKLK7, EDANS-DABCYL substrate fluorescence; 100% is mature enzyme control, 0% vehicle | activation, % at 7 µM | 370,000 compounds, 0.9% hits | AID 652039, 2013;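 active = activation above the mean of all tested compounds plus 3 SD, computed per campaign excluding outliers beyond control limits, cut at about 13% in these data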
HGIII-sPLA2 inh – human group III sPLA2 inhibitors, primary screen, biochemical, QFRET, BODIPY PC-A2 liposome substrate; QFRET BODIPY PC-A2 liposome hydrolysis, fluorescence; inhibition, % at 12.2 µM; 370,000 compounds, 0.56% hits; AID 743126, 2013;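 active = inhibition above mean plus 3 SD of compounds lying within the high and low control bounds, cut at about 19% in these data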
ADAM17 inh – ADAM17 inhibitors, primary screen, biochemical, QFRET; Disintegrin and metalloproteinase domain-containing protein 17 (Homo sapiens), P78536; inhibition, % at 6.95 µM; recombinant ADAM17, EDANS/DABCYL FRET peptide cleavage; 370,000 compounds, 0.83% hits; AID 720648, 2013;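 active = inhibition above the mean of compounds lying between control limits plus 3 SD, set per campaign, cut at about 8.5% in these data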
Target sequence (P78536 215-824 limits assumed): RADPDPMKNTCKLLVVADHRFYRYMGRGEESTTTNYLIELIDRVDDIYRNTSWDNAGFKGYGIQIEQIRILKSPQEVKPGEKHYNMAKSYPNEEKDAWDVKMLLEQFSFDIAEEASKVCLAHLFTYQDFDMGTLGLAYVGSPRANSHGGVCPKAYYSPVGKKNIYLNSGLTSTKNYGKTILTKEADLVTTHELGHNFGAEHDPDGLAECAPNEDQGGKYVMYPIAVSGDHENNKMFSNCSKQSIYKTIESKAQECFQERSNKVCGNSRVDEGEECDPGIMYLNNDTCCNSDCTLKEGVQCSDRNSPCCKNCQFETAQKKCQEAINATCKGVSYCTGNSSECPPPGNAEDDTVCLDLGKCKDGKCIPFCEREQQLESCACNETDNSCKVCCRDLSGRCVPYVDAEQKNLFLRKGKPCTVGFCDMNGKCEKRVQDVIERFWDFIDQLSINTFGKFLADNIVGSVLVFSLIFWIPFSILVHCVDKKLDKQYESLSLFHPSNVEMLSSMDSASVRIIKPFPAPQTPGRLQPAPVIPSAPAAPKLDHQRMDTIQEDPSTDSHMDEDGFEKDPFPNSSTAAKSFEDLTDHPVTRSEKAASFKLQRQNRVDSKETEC
ADAM10 confirm – human ADAM10 inhibitors, confirmation, biochemical, QFRET, triplicate | shares compounds with ADAM10 inh | ADAM10 QFRET peptide cleavage, EDANS fluorescence | inhibition, % at 6.95 µM | 2,100 compounds, 1% hits | AID 743208, 2013;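 active = inhibition above about 20% chosen separately for each screening run, limit read from the data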
ADAM17 ctr – ADAM17 inhibitors, counter-screen for ADAM10 exosite inhibitor project, biochemical, QFRET, high throughput. shares compounds with ADAM10 inh. ADAM17 QFRET peptide cleavage, EDANS fluorescence. inhibition, % at 6.95 µM. 2,100 compounds, 0.5% hits;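 active = mean triplicate inhibition above the solvent-only control wells' mean plus 3 SD, cut at about 12% in these data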
Numbers stand for hits; n = inactive; x = no result shown.

SMILES	PLC-beta3 inh	PLCg1 inh	ADAM10 inh	KLK7 zymogen act	HGIII-sPLA2 inh	ADAM17 inh	ADAM10 confirm	ADAM17 ctr
Cc1ccccc1N1CCN(S(=O)(=O)c2ccc3c(c2)oc(=O)n3C)CC1	n	n	n	n	n	n	x	x
COc1ccc2ccccc2c1C=Nn1c(-c2cc(-c3ccccc3)n[nH]2)n[nH]c1=S	n	n	n	n	n	n	x	x
C[C@@]12C(=O)Nc3cc(F)c(F)cc3C(=O)N1[C@H]1c3ccccc3OC[C@@H]1[C@@H]2c1ccccc1	n	n	21	n	n	10	n	n
CN1C(=O)Cc2cc(S(=O)(=O)Nc3ccc(N4CCOCC4)cc3)ccc21	n	n	28	n	n	n	n	n
O=C(NCc1ccc2c(c1)OCO2)c1ccc(CSCc2ccccc2Cl)o1	n	n	23.2	n	n	n	n	n
Cc1ccc(NC(=O)C(C)c2ccc([N+](=O)[O-])cc2)cc1Cl (stereo not given)	n	n	24	n	n	n	n	n
Cc1cc(Nc2ccccc2)n(-c2nc3ccccc3[nH]2)n1	n	n	20.9	n	n	n	n	n
COc1ccc(NS(=O)(=O)c2cccc(C(=O)NNC(=O)CNC(=O)c3ccccc3)c2)cc1	n	n	n	n	n	n	x	x
O=C(CCC(=O)N1CCN(S(=O)(=O)c2ccc(Cl)cc2)CC1)Nc1ccc2ccccc2c1	n	n	22	n	n	n	n	n
CCCCC(=O)N1CCCC(c2nc3c(nnn3Cc3cc(C)ccc3C)c(=O)[nH]2)C1 (stereo not given)	n	n	88.1	n	n	n	n	n
CCOc1ccc(OCCC(=O)OCC(=O)Nc2ccc(C)c(S(=O)(=O)N3CCCCC3)c2)cc1	n	n	23	n	n	n	n	n
COc1ccc(C2CC(=O)C(c3cccc(F)c3)=CN2Cc2ccccc2)cc1 (stereo not given)	n	n	n	n	n	n	x	x
O[C@@H]1[C@@H](O)[C@H](n2c3ccc(Cl)cc3c3ccc4c5cc(Cl)ccc5[nH]c4c32)OC[C@H]1O	n	n	n	n	n	n	x	x
Cc1cccc(-c2cccc3c4c([nH]c23)[C@@H]2C[C@H](N(C)C(=O)Nc3ccccc3)[C@H]([C@H](C)O)C(=O)N2CC4)c1	n	n	n	n	n	n	x	x
O=C1CSC(c2cccc(F)c2)N1c1c(F)cccc1F (stereo not given)	n	n	22.5	n	n	n	n	n
COc1ccccc1-n1c(SCC(=O)c2ccc(O)cc2O)nc2cc([N+](=O)[O-])ccc21	n	n	26	n	n	n	n	n
O=C(NCc1cccs1)O[C@H]1CC[C@@]23CCCN2C(=O)CCC[C@H]3C1	n	n	n	x	n	n	x	x
CCNc1nc(NC(C)C)nc(SCCOc2ccc(C)cc2)n1	n	n	24	n	n	n	n	n
COCCCNC(=O)C[C@H]1C[C@@]2(C(=O)OC)C(=C[C@H](C3CCCC3)O[C@@H]2C)N(CCC2=CCCCC2)C1=O	n	n	n	n	n	n	x	x
COc1ccc(C2CC(c3ccccc3)=NN2S(=O)(=O)c2ccc(C)cc2)c(OC)c1 (stereo not given)	n	n	22.7	n	n	n	n	n
COc1ccc(NC(C)C(=O)Nc2ccc(C(C)(C)C)cc2)cc1Cl (stereo not given)	n	n	27	n	n	n	n	n
CCc1nnc(NC(=O)CSc2ccc(-c3ccc(-n4cccn4)cc3)nn2)s1	n	n	53.9	n	n	n	n	n
FC(F)(F)c1cc(CCN2C(=S)NC[C@@H]2Cc2ccccc2)cc(C(F)(F)F)c1	n	n	26.5	n	n	n	n	n
O=C(/C=C/c1ccccc1Cl)c1ccccc(=O)c1O	n	n	n	n	n	n	x	x
COC(=O)[C@H](C(C)C)N1Cc2nnn(Cc3ccccc3)c2-c2cc(F)ccc2S1(=O)=O	n	n	n	n	n	n	x	x
SMILES	PLC-beta3 inh	PLCg1 inh	ADAM10 inh	KLK7 zymogen act	HGIII-sPLA2 inh	ADAM17 inh	ADAM10 confirm	ADAM17 ctr
N#Cc1nc(COc2ccc(Br)cc2)oc1N1CCCC1	n	n	21.1	n	n	n	n	n
Cc1csc(SCC(=O)c2cc(C)n(Cc3cccs3)c2C)n1	n	n	n	n	n	n	x	x
CCCN(CC(=O)Nc1cc(Cl)cc(Cl)c1)CC(=O)Nc1ccc(F)c(F)c1F	n	n	28	n	n	13	n	n
C/C(=N/NC(=O)c1ccc(C)s1)c1ccncc1	n	n	20.5	n	n	n	n	n
O=C(/C=C(\Nc1ccc(Cl)c(C(F)(F)F)c1)c1ccccc1)c1ccccc1	n	n	n	n	n	n	x	x
CN(C)/N=C/c1c(O)ccc2ccccc12	n	n	n	n	n	n	x	x
COc1ccc(CCC(=O)Nc2cc(Cl)ccc2N2CCN(C)CC2)cc1	n	n	n	n	n	n	x	x
COC(=O)[C@]12C[C@H](CC(=O)N3CCC(c4ccccc4)CC3)C(=O)N(Cc3ccco3)C1=C[C@H](C1CCCC1)O[C@@H]2C	n	n	n	n	n	n	x	x
Cc1cccc(-c2noc(Cc3ccc(Cl)cc3)n2)c1	n	n	20	n	n	n	n	n
COC(=O)[C@]12C[C@H](CC(=O)NCc3ccc(OC)c(OC)c3)C(=O)N(CCc3ccc(OC)c(OC)c3)C1=C[C@H](C1CCCC1)O[C@@H]2C	n	n	n	n	n	n	x	x
CCOC(=O)[C@]12CCCCC/C=C\1N(CCc1ccc(Cl)cc1)C(=O)[C@H]2CC(=O)NCCCCc1ccccc1	n	n	n	n	n	n	x	x
CCCC(=O)NC(c1cccs1)c1cc([N+](=O)[O-])c2cccnc2c1O (stereo not given)	n	n	n	n	n	n	x	x
S=c1[nH]cc(-c2ccccc2)n1-c1ccccc1	n	13.0	22.8	n	n	10.6	n	n
CCOC(=O)[C@H]1[C@H]2COc3ccc(Cl)cc3[C@@H]2N2C(=O)c3cc(Cl)ccc3NC(=O)[C@@]12C	n	n	n	n	n	n	x	x
CCN(c1ccc(OC)cc1)S(=O)(=O)N1CCCC(C(=O)NC(C)c2ccccc2)C1 (stereo not given)	n	n	70	n	n	n	n	n
CCn1c2c(n(C(C)=O)c1=O)C=C(C(=O)N1CCCC1)C(C)C(c1ccccc1)=C2 (stereo not given)	n	n	n	n	n	n	x	x
COc1ccc(S(=O)(=O)NCC(=O)N(Cc2ccco2)C(C(=O)NC(C)(C)C)C(C)C)cc1 (stereo not given)	n	n	20	n	n	n	n	n
COC(=O)c1cn(-c2ccc3c(c2)[C@]2(CC(=O)N(C)C2c2ccccc2)C(=O)N3CC(C)C)nn1 (stereo not given in full)	n	n	n	n	n	n	x	x
